Consider 108 compounds from PubChem BioAssay AID1030 (National Center for Advancing Translational Sciences (NCATS), 2008).

Where “and” joins values, the source holds several entries; their conditions need not be identical. Identical values can stand only once. About 16,000 (7.3%) of roughly 220,000 compounds were called active. Not shown: some 25% with an inconclusive outcome. Shown is part of a subset that was picked to be rich in actives. Where a call stands in place of a potency, no number is given. Values without a mark were called inactive. Calls come from the whole dose curve; as a rule, active = well fitted inhibition curve with a large enough effect (not every such curve was filed as active); inconclusive = small, poorly fitted or top-dose-only effect, or another doubt; inactive = no such curve, though single readings can be large or run the other way. Peptide text beside a SMILES is read from it. * marks the point of attachment. OPac = O=C(CO*)c1ccccc1; Bz = O=C(c1ccccc1)*
Potency is the fitted concentration of half-maximal effect.

Aldehyde dehydrogenase 1A1 (Homo sapiens), sequence (P00352 whole entry, looked up): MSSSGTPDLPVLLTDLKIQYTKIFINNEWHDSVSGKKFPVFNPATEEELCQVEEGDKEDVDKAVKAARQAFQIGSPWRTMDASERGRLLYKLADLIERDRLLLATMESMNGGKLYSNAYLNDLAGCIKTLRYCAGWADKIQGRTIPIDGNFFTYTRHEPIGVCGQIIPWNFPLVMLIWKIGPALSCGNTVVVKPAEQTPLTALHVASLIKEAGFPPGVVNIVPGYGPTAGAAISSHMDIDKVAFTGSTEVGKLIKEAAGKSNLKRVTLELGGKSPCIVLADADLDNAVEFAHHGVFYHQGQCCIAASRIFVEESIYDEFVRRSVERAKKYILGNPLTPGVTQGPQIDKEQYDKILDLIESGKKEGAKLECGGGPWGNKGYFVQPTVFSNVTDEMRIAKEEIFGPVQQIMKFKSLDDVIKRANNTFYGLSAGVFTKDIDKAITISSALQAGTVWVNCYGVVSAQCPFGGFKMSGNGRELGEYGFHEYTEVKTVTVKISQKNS

The experiment concerns the target Aldehyde dehydrogenase 1A1 (Homo sapiens) (UniProt P00352). Put plainly: qHTS Assay for Inhibitors of Aldehyde Dehydrogenase 1 (ALDH1A1). The conditions noted are these: Purified ALDH1A1, NADH fluorescence, propionaldehyde substrate; series mostly up to 75.3 µM.
Turning to `Cc1ccc(NC(=O)N2CCSc3ccccc32)cc1`, the Potency entry was “inactive”. On the same count and under the same terms, the same measure for `N#Cc1c(-c2ccc(F)cc2)nc(-c2ccccc2)[nH]c1=O`: “inactive”; for `COc1ccc(C(C[N+](=O)[O-])n2nc(C)cc2C)cc1` (stereo not drawn): 10 µM (active); for `COc1ccccc1CC(NC(C)=O)C(=O)NC1CCN(C(=O)Nc2ccccc2Cl)CC1` (stereo not drawn): “inactive”.

Take `COc1ccccc1CNC(=O)CNC(=O)c1cn(-c2ccccc2OC)c(=O)c2ccccc12`: the Potency result was “inactive”. In the case of `CCOC(=O)c1ccc(N2C(=O)CC(N3CCC(C(=O)OCC)CC3)C2=O)cc1` (stereo not drawn), the Potency is 12.6 µM (active). Still for that read-out and setting: to `Cc1cc(NC(=O)CN2C(=O)NC(CCc3ccccc3)C2=O)no1` (stereo not drawn) belongs “inactive”; to `N/C(=N\OC(=O)CCc1ccccc1)c1cccnc1`, “inactive”; to `O=C(NC(=O)c1cc(OCC(F)(F)F)ccc1OCC(F)(F)F)Nc1ccccc1`, “inactive”. On to `O=C(NCc1nnc(SCC(=O)N2CCCc3ccccc32)o1)c1ccccc1F`, for which the Potency was 28.2 µM (active). The same measure, in the same setting: to `N#Cc1ncc(C(F)(F)F)cc1Oc1cccnc1` belongs “inactive”; to `CCOc1ccc(OCC)c(NC(=O)C2CCN(S(=O)(=O)c3c(C)noc3C)CC2)c1`, “inactive”; to `CCc1cccc(C)c1NC(=S)N(CCCN1CCN(C)CC1)Cc1cccs1`, “inactive”. Take `CCN(CC)S(=O)(=O)c1cccc(-c2n[nH]c(=S)n2/N=C/c2ccc(C(=O)OC)cc2)c1`: the Potency was 22.4 µM (active). Still for that read-out and setting: the same measure for `Cc1nnc(SCC(=O)N2CCc3ccccc3C2)s1`: “inactive”. On the same count and under the same terms, the same measure for `CN1CCN(CC(=O)C23CC4CC(CC(C4)C2)C3)CC1`: 20 µM (active); for `COc1ccc(Cn2c(=O)cc(C)[nH]c2=S)cc1`: “inactive”; for `Cc1ccc(NC(=O)C2(N3CCC3=O)CCCCC2)cc1`: “inactive”. Same read-out and setting: to `CCOc1ccc(Br)cc1S(=O)(=O)N1CCC(C(=O)O)CC1` belongs “inactive”; to `O=S(=O)(NCCNS(=O)(=O)c1ccccc1)c1ccccc1`, “inactive”; to `CCCCN(C(=O)c1ccc(OC(F)(F)F)cc1)c1c(N)n(CCC)c(=O)[nH]c1=O`, “inactive”.

`CCCCn1c(=O)c(C(C)=O)c(O)c2ccccc21`: the Potency entry was “inactive”. The same measure, in the same setting: the same measure for `Cc1cc(C)cc(N)c1`: 25.1 µM (active); for `CCCCN(CC)C(=O)c1ccc2c(c1)OCO2`: “inactive”. In the case of `CCOC(=O)c1cnc2c(c(C)nn2CC)c1Cl`, the Potency result is “inactive”. Same read-out and setting: to `Oc1c(C(c2ccccn2)N2CCOCC2)ccc2cccnc12` (stereo not drawn) belongs “inactive”; to `COc1ccc(S(=O)(=O)Nc2ccc(S(=O)(=O)N3CCCCC3)cc2)cc1OC`, 0.562 µM (active).

In the case of `COc1ccc(/C=C/NC(=O)Cc2ccc(OC)c(OC)c2)cc1`, the activity, negative = inhibition was 8.87% [at 13.5 µM] and 1.01% [at 13.5 µM]. On to `C/C(=N\N)c1c(-c2ccccc2)c2cc(Br)ccc2[nH]c1=O`, for which the Potency result was “inactive”. The same measure, in the same setting: the same measure for `CCC(C)(C)NC(=O)/C=C/c1cc(OC)c(OC)c(S(=O)(=O)N2CCc3ccccc32)c1`: “inactive”; for `CN(C)c1ccc(/C=N/NC(=O)c2ccc(Cn3cc(Br)cn3)o2)cc1`: 17.8 µM (active). With `CC1CCCCC1NC(=O)CCS(=O)(=O)c1cccc2nonc12` (stereo not drawn), the Potency was 10 µM (active). Same read-out and setting: the same measure for `CCOC(=O)c1sc(NC(=O)COc2ncnc3ccccc23)c(C(=O)OCC)c1C`: “inactive”; for `CC(O)c1cccc(NC(=O)Cc2cccc3ccccc23)c1` (stereo not drawn): “inactive”; for `CCOc1ccc(NC(=O)CC2NCCNC2=O)cc1` (stereo not drawn): “inactive”.

For the compound `Cc1cc(C)n2nc(C(=O)N3CCN(Cc4ccc5c(c4)OCO5)CC3)nc2n1`, the Potency entry is “inactive”. Consider `C/C(=N\Nc1nc(Nc2ccccc2)nc(N2CCOCC2)n1)c1cccs1`, for which the Potency entry is “inactive”. The same measure, in the same setting: the same measure for `CC(C)CCN1CCN(C/C=C/c2ccco2)CC1CCO` (stereo not drawn): 28.2 µM (active); for `N#Cc1cnn2cc(CCN3CCOCC3)c(-c3ccc(F)cc3)nc12`: “inactive”. Same read-out and setting: to `O=C(CNC1CCCCC1)NCC1(c2ccccc2)CCCC1` belongs “inactive”; to `CCNc1nc(-c2cc3ccccc3o2)cs1`, “inactive”; to `COc1ccccc1C(=O)Nn1c(-c2cccs2)nc2ccccc2c1=O`, “inactive”. In the case of `COC(=O)CN1C(=O)N/C(=C/c2ccc(OC)c(C)c2OC)C1=O`, the Potency is 6.31 µM (active). On the same count and under the same terms, to `N#Cc1c(C(F)(F)F)cc(-c2ccc(Cl)cc2)nc1SCC(=O)O` belongs “inactive”; to `O=C(Nc1ccccc1C(=O)N1CCOCC1)c1ccc(Cl)cc1`, “inactive”; to `C=CCn1cnc2scc(-c3ccccc3)c2c1=O`, “inactive”. Still for that read-out and setting: the same measure for `S=c1[nH]nc2c3c4c(sc3ncn12)CCCC4`: 25.1 µM (active); for `CC(NC(=S)NC1CCCCC1)C(c1ccccc1)N1CCOCC1` (stereo not drawn): “inactive”. Still for that read-out and setting: the same measure for `Cc1[nH]c2ccccc2c1CCN(Cc1cccs1)C(=S)NC(C)(C)C`: “inactive”; for `COc1ccccc1N1CCN(C(=O)c2ccc(Cl)c(S(=O)(=O)N3CCCC3)c2)CC1`: “inactive”; for `O=C(Nc1cccc(Cl)c1)OCc1ccccn1`: “inactive”.

For the compound `CC1CCCN(C(=O)Cn2c(=O)oc3ccccc32)C1` (stereo not drawn), the Potency result is “inactive”.

Consider `CCOc1ccc(-c2ccc(SCC(=O)N3CCOCC3)nn2)cc1`, for which the Potency result is “inactive”. The same measure, in the same setting: the same measure for `O=C(CNC(=O)c1ccccc1)NCC(=O)OCC(=O)c1ccccc1` (Bz-Gly-Gly-OPac): “inactive”; for `O=C(/C=C\NCC(=O)c1ccccc1)c1ccccc1`: 2.51 µM (active). Still for that read-out and setting: the same measure for `Cc1ccc(C(=O)CS(C)(=O)=O)cc1`: “inactive”; for `COc1ccc(-c2nc(-c3ccccc3)oc2Nc2ccc3ccccc3c2)cc1`: “inactive”; for `CNC(=O)c1[nH]cnc1C(=O)N[C@@H](CC(C)C)C(=O)OCc1ccccc1`: “inactive”. Regarding `O=C(NCCOCc1ccc(Cl)cc1)c1ncn[nH]1`, the Potency result is “inactive”. Same read-out and setting: to `Cc1ccc(NNC(=O)c2c(F)cccc2Cl)cc1Cl` belongs “inactive”; to `CCc1nnc(NS(=O)(=O)c2ccc(NC(=S)NC(=O)/C=C/c3cccs3)cc2)s1`, 12.6 µM (active).

Regarding `CCOC(=O)C1=C(CN2CCc3ccccc32)NC(=O)NC1c1cccc([N+](=O)[O-])c1` (stereo not drawn), the Potency entry was “inactive”. On the same count and under the same terms, to `CCOC(=O)c1sc(NC(=O)CSc2nnc(-c3ccco3)o2)c(C(=O)OCC)c1C` belongs “inactive”; to `Nc1ccc(S(=O)(=O)Nc2nccc(/C=C/c3ccc(Br)s3)n2)cc1`, “inactive”. On the same count and under the same terms, the same measure for `CCOC(=O)/C(=N\Nc1ccccc1[N+](=O)[O-])c1csc(Nc2ccccc2)n1`: “inactive”.

Regarding `O=C(CSc1c2c(nc3ccc(Cl)cc13)CCCC2)NCc1ccco1`, the Potency result was “inactive”. In the case of `COc1ccc(-n2nc3c(c2NC(=O)c2ccc(N4C(=O)CCC4=O)cc2)CSC3)cc1`, the Potency result was “inactive”. The same measure, in the same setting: the same measure for `CS(=O)(=O)N1CCN(c2ccc(C(=O)NC3C4CC5CC(C4)CC3C5)cc2[N+](=O)[O-])CC1` (stereo not drawn): 14.1 µM (active). As to `CCOC(=O)c1sc(=S)n(-c2cccc(OC)c2)c1N`, the Potency is 22.4 µM (active).

With `COc1ccc(N2CCN(Cc3ccc(Br)s3)CC2)cc1`, the Potency was 25.1 µM (active). Same read-out and setting: the same measure for `CCOC(=O)CN(C)S(=O)(=O)c1ccc(-c2cc(C(=O)OC)sc2C(F)(F)F)cc1`: 5.97 µM (active); for `COC(=O)c1ccc(NC(=O)c2cc(Cl)ccc2OC)cc1`: “inactive”. The same measure, in the same setting: to `O=C(O)COc1ccc(/C=N/O)cc1Br` belongs “inactive”. On the same count and under the same terms, to `CC1=C2[C@@H](O)[C@H]([C@@H](C)C(=O)NCCC(C)C)CC[C@@]2(C)C=CC1=O` belongs “inactive”.

For the compound `O=C(CSC1=Nc2ccccc2C2=NC(CC(=O)NCc3ccco3)C(=O)N12)NCc1ccco1` (stereo not drawn), the Potency is 7.94 µM (active). As for `COc1cc(OC)c(C(=O)OCC(=O)N2CC(=O)Nc3ccccc32)cc1OC`, the Potency entry is “inactive”. Still for that read-out and setting: the same measure for `N#CC1=C(SCc2ccc(C#N)cc2)N=C(N)C(c2nc(-c3ccccc3)cs2)C12CCCCC2` (stereo not drawn): “inactive”. On the same count and under the same terms, to `COc1ccc([N+](=O)[O-])cc1NC(=O)C(C)OC(=O)C1c2ccccc2Oc2ccccc21` (stereo not drawn) belongs “inactive”. On the same count and under the same terms, the same measure for `CCCCCCCC1=Cc2ccc(F)cc2C(C(C(=O)OC)C(=O)OC)N1C(=O)OC` (stereo not drawn): “inactive”; for `COc1ccc(-n2cnnc2SCC(=O)Nc2cccc([N+](=O)[O-])c2)cc1`: “inactive”.

Consider `C[C@H]1Cc2c(-c3ccccc3)nc3c(c2CO1)CN(S(=O)(=O)c1ccc(Cl)c2nonc12)CC3`, for which the activity, negative = inhibition was -9.79% [at 13.5 µM]. Regarding `COc1ccc(-c2c(C)cc3oc(=O)cc(-c4ccccc4)c3c2C)cc1F`, the Potency entry is “inactive”. As for `COc1ccc2[nH]cc(CCNc3ncnc4ccc(-c5ccccc5CN(C)C)cc34)c2c1`, the Potency entry is “inactive”.

With `Cc1nn(C)c(C)c1Sc1ccccc1N`, the Potency entry was “inactive”. The same measure, in the same setting: the same measure for `O=C1CCCN1CCCNC(=S)Nc1ccc(F)c(Cl)c1`: “inactive”; for `O=C(Nc1ccc(Cl)cc1)Nc1ccc(Oc2cccnc2)nc1`: “inactive”. Still for that read-out and setting: to `Fc1ccc(-c2csc(-c3ccc(C4SCCS4)cc3)n2)cc1F` belongs “inactive”; to `Cc1cccc(C)c1NC(=O)N1CC=C(n2c(=O)[nH]c3ccccc32)CC1`, 6.31 µM (active); to `CC1(C)CC(=O)C2=C(C1)Nc1cc(C(=O)c3ccccc3)ccc1NC2c1ccccn1` (stereo not drawn), “inactive”. Take `CCCSc1nsc(N)n1`: the Potency was 20 µM (active). Same read-out and setting: the same measure for `Cc1nnc(SCCCCSc2nnc(C)c(=O)[nH]2)[nH]c1=O`: “inactive”; for `CC1CCN(C(=S)c2ccc(-c3ccc(Cl)cc3Cl)o2)CC1`: 28.2 µM (active); for `CC(C)=C1C2CCC1C1C(=O)N(NC(=O)c3ccco3)C(=O)C21` (stereo not drawn): “inactive”. On the same count and under the same terms, the same measure for `O=C(CC1NCCNC1=O)Nc1cc(Cl)cc(Cl)c1` (stereo not drawn): “inactive”; for `Cc1cccc(N2CCN(C(c3ccccc3)c3nnnn3CC3CCCO3)CC2)c1C` (stereo not drawn): “inactive”.

Consider `Cc1cc(C)c(NC(=O)C[N+](C)(C)CC(O)COc2cccc3ccccc23)c(C)c1` (stereo not drawn), for which the Potency result is “inactive”. Turning to `NC(=O)C[n+]1cccc(C(N)=O)c1`, the Potency result is “inactive”. Same read-out and setting: the same measure for `Cc1ccc(NC(=S)NC(=O)c2ccc(-c3ccccc3)cc2)c(C)c1`: 11.2 µM (active).

Regarding `CCOc1cc(NC(=O)c2ccccn2)c(OCC)cc1NC(=O)c1ccc(OC)cc1`, the Potency result was “inactive”. With `Cc1ccc(S(=O)(=O)NCCC(c2ccccc2)c2ccccc2)cc1C(=O)O`, the Potency result is “inactive”. Still for that read-out and setting: the same measure for `Cc1c(C=O)n(C)n(-c2ccccc2)c1=O`: “inactive”; for `CCOc1ccc(Cn2nnc(C(=O)NCc3ccccc3)c2N)cc1`: “inactive”; for `COc1ccc(NC(=O)CN2CCN(S(=O)(=O)c3ccc(F)cc3)CC2)cc1Cl`: “inactive”.

As to `O=C(c1cc(-c2ccccc2O)on1)N1CCCC1`, the Potency result is “inactive”.

With `O=C(OCc1ccccc1F)c1ccc2c(c1)OCCO2`, the Potency entry was “inactive”. Same read-out and setting: to `CC(=O)N/N=C/c1cc2c(cc1[N+](=O)[O-])OCO2` belongs “inactive”. The same measure, in the same setting: to `Cc1cc(C)c(C(N)=O)c(Cl)n1` belongs “inactive”. Still for that read-out and setting: to `CCOc1cc(CNn2c(C)nnc2SCC(=O)NC(C)(C)C)ccc1OCC(=O)NC(C)(C)C` belongs “inactive”.
